This is an account of results in PubChem BioAssay (EPA / NIEHS).

By AC50 is commonly meant the concentration at which the activity in the assay is half-maximal.

Active and inactive are the calls of the source. The calls were made as follows: active = hit-call score of the fitted dose curve at least 0.9, where 1 is the maximum; inactive = score below 0.9.

The nature of assay [1]: ATG_GRE_CIS: Attagene CIS-FACTORIAL HepG2 Assay for human Glucocorticoid Response Elements (GRE) (AID 2282947). The following applies: HepG2 GRE cis-reporter, Attagene multiplex mRNA; actives raise or lower the signal. The gist of the method: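 Reporter transcripts read by RT-PCR with capillary electrophoresis fluorescence after a 24 h chemical exposure of HepG2 cells transiently transfected with multiple cis-element reporter units. Gain or loss fitted against DMSO.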

Assay [2] can be described thus: ATG_ISRE_CIS: Attagene CIS-FACTORIAL HepG2 Assay for human Interferon Regulatory Factor 1 (IRF1) binding to an Interferon-Stimulated Response Element (ISRE) (AID 2282948). To be noted: HepG2 ISRE cis-reporter (Attagene), mRNA transcription readout; actives raise or lower the signal. The gist of the method:
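Endogenous transcription factor activity read as reporter transcript abundance via RT-PCR and capillary electrophoresis. HepG2 cells transiently transfected, 24 h chemical exposure. Gain or loss fitted against DMSO baseline.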

Assay [3] in a line: ATG_M_32_CIS: Attagene CIS-FACTORIAL HepG2 Assay for M32 Transcription Factor (Internal Marker) (AID 2282949).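 Also: background control marker of the multiplexed CIS panel rather than a real target.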 The following applies: HepG2 Attagene cis-factorial M32 reporter, mRNA; actives raise or lower the signal. The gist of the method:
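HepG2 human liver cells transiently transfected with cis-promoter-driven multiple reporter transcription units, dosed 24 h. Reporter mRNA quantified by RT-PCR, FAM-labelled primer extension, HpaI digest and capillary electrophoresis; bidirectional fit versus DMSO baseline.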

Assay [4] is described as follows: ATG_M_06_CIS: Attagene CIS-FACTORIAL HepG2 Assay for M06 Transcription Factor (Internal Marker) (AID 2282950). The following applies: HepG2 Attagene CIS-FACTORIAL M06 internal marker reporter; actives raise or lower the signal. The gist of the method: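 Serves as a background control readout. Transfected HepG2 exposed to compounds for 24 h, then reporter transcripts quantified by fluorescent RT-PCR and capillary electrophoresis. Both directions fitted against DMSO baseline.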

The target of assay [5] is Hypoxia-inducible factor 1-alpha (Homo sapiens) (UniProt Q16665). The assay can be described thus: ATG_HIF1a_CIS: Attagene CIS-FACTORIAL HepG2 Assay for human Hypoxia Inducible Factor 1 (HIF1A) (AID 2282951). The following applies: HepG2 Attagene cis-factorial HIF1a reporter transcription; actives raise or lower the signal. The gist of the method: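 Measures endogenous transcription-factor activity through cis-regulated reporter mRNA in HepG2. Cells dosed 24 h; transcripts quantified by RT-PCR with 6-FAM-labelled products separated by capillary electrophoresis; DMSO serves as negative control.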
Sequence of Hypoxia-inducible factor 1-alpha (Homo sapiens) (Q16665 whole entry, looked up): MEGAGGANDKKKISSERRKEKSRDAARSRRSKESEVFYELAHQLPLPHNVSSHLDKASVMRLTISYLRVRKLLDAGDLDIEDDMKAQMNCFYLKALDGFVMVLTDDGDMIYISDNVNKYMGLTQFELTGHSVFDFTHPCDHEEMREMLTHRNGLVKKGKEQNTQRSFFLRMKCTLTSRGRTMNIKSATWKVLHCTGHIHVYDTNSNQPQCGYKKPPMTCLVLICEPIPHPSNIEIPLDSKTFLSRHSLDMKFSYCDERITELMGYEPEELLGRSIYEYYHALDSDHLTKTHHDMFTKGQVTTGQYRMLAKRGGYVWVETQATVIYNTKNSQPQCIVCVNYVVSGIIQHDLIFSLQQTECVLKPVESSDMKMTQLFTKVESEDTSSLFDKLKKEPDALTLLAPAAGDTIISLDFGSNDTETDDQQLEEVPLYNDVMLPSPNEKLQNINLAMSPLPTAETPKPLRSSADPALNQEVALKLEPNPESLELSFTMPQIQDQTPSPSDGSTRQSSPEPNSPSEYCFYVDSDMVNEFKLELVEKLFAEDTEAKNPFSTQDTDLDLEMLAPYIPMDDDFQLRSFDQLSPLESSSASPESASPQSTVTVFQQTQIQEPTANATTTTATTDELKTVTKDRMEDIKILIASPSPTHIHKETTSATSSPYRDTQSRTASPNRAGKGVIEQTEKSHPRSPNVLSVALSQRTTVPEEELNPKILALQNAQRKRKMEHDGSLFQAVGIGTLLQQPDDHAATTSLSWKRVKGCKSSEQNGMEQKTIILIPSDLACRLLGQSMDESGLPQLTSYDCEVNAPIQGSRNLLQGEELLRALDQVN

The target of assay [6] is Hepatocyte nuclear factor 6 (Homo sapiens) (UniProt Q9UBC0). The assay can be described thus: ATG_HNF6_CIS: Attagene CIS-FACTORIAL HepG2 Assay for human Hepatocyte Nuclear Factor 6 (HNF6) (AID 2282952). To be noted: HepG2 Attagene cis-factorial HNF6 reporter transcription; actives raise or lower the signal. In outline:
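First, HepG2 cells were transfected with the multiplexed cis reporter library and dosed with chemical for 24 h. Next, RNA was reverse-transcribed, PCR-amplified and fluorescently labelled. Finally, HpaI-digested fragments were read by capillary electrophoresis.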

The target in assay [7] is Heat shock factor protein 1 (Homo sapiens) (UniProt Q00613). The assay can be described thus: ATG_HSE_CIS: Attagene CIS-FACTORIAL HepG2 Assay for human Heat Shock Transcription Factor 1 (HSE) (AID 2282953). To be noted: HepG2 HSE cis-reporter, Attagene RNA transcription; actives raise or lower the signal. The gist of the method: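 Endogenous transcription factor activity in transiently transfected HepG2, read as reporter mRNA by RT-PCR with fluorescent capillary electrophoresis after 24 h. Gain or loss of signal fitted versus DMSO baseline.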
Sequence of Heat shock factor protein 1 (Homo sapiens) (Q00613 whole entry, looked up): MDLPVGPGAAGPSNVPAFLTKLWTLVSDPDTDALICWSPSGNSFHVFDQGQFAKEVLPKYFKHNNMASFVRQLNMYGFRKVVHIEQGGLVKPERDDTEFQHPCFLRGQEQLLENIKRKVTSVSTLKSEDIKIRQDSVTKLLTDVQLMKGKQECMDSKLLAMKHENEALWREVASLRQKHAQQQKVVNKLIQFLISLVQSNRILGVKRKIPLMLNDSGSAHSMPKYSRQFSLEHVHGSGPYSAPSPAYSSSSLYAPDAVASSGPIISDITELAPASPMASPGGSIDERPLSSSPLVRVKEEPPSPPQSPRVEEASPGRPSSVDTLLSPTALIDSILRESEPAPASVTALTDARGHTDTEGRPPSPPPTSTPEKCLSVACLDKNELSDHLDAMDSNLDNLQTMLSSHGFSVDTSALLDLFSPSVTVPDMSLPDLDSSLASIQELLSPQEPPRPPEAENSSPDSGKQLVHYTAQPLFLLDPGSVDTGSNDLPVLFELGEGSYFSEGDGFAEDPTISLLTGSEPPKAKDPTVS

A short description of assay [8]: ATG_MRE_CIS: Attagene CIS-FACTORIAL HepG2 Assay for human Metal Responsive Element (MRE) (AID 2282954). To be noted: HepG2 MRE cis-reporter transcription, Attagene multiplex; actives raise or lower the signal. In outline: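 Endogenous MRE-dependent transcription read as reporter mRNA in transiently transfected human HepG2 cells at 24 h. RNA reverse-transcribed, PCR-amplified, labelled and resolved by capillary electrophoresis; gain or loss relative to DMSO.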

The nature of assay [9]: ATG_PBREM_CIS: Attagene CIS-FACTORIAL HepG2 Assay for human Phenobarbital-responsive Enhancer Module (PBREM) (AID 2282955). The following applies: HepG2 PBREM cis-reporter, Attagene multiplexed transcription; actives raise or lower the signal. In outline:
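Fluorescence of labelled reporter cDNA fragments, resolved by capillary electrophoresis, gives mRNA induction in transfected HepG2 cells treated for 24 h; DMSO serves as negative control and baseline.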

The target in assay [10] is Paired box protein Pax-6 (Homo sapiens) (UniProt P26367). The assay can be described thus: ATG_Pax6_CIS: Attagene CIS-FACTORIAL HepG2 Assay for human Paired Box 6 (PAX6) (AID 2282956). To be noted: HepG2 CIS-FACTORIAL PAX6 reporter transcription, RNA readout; actives raise or lower the signal. The gist of the method: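 Read-out is reporter transcript level, measured by RT-PCR with fluorescent primer extension and capillary electrophoresis after 24 h dosing of transfected HepG2 cells. Activity in either direction fitted relative to DMSO control.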
Sequence of Paired box protein Pax-6 (Homo sapiens) (P26367 whole entry, looked up): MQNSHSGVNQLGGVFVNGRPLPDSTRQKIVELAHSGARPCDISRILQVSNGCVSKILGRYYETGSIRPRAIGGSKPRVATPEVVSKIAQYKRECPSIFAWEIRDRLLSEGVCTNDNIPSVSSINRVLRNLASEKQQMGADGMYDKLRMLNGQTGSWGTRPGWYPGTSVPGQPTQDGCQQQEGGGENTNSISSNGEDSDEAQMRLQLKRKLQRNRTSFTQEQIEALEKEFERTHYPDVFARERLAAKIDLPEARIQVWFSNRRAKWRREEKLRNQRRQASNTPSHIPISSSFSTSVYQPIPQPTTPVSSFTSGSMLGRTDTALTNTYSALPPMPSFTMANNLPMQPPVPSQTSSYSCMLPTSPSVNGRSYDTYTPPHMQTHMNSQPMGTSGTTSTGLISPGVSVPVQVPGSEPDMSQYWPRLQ

Assay [11] is described as follows: ATG_PXRE_CIS: Attagene CIS-FACTORIAL HepG2 Assay for human Pregnane X Receptor Element (PXRE) (AID 2282957). The following applies: HepG2 Attagene CIS-FACTORIAL PXRE reporter, mRNA; actives raise or lower the signal. In outline:
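After a 24 h chemical incubation, total RNA from transfected HepG2 cells was reverse-transcribed and reporter cDNA amplified, FAM-labeled, HpaI-digested and sized by capillary electrophoresis. DMSO served as baseline for bidirectional curve fitting.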

A short description of assay [12]: ATG_RORE_CIS: Attagene CIS-FACTORIAL HepG2 Assay for human RAR-related Orphan Receptor Element (RORE) (AID 2282959). The following applies: HepG2 Attagene cis-factorial RORE reporter, mRNA; actives raise or lower the signal. The gist of the method:
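Cells were HepG2 carrying transfected cis-regulated reporter constructs, dosed for 24 hours. Total RNA was reverse-transcribed and reporter cDNA amplified, fluorescently labeled and sized by capillary electrophoresis. Activity was fitted bidirectionally relative to DMSO.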

The nature of assay [13]: ATG_Sox_CIS: Attagene CIS-FACTORIAL HepG2 Assay for human SRY-box transcription factor (SOX) (AID 2282960). To be noted: HepG2 Attagene cis-factorial SOX reporter, mRNA; actives raise or lower the signal. In outline:
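Transient MRTU transfection of HepG2; 24 h compound incubation; TriZol RNA, oligo(dT) RT, PCR, 6-FAM primer extension, HpaI cut, CE. Bidirectional fit, DMSO = baseline.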

Assay [14] deals with Transcription factor Sp1 (Homo sapiens) (UniProt P08047). The assay can be described thus: ATG_Sp1_CIS: Attagene CIS-FACTORIAL HepG2 Assay for human Specificity Protein 1 (Sp1) (AID 2282961). To be noted: HepG2 Sp1 cis-reporter transcription, actives raise or lower the signal. In outline:
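Endogenous Sp1 activity was gauged in human liver HepG2 cells bearing transfected reporter units under a cis-regulating promoter. After 24 h dosing, reporter mRNA was quantified by RT-PCR with capillary electrophoresis, and activity fitted bidirectionally versus DMSO.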

Assay [15] in a line: ATG_SREBP_CIS: Attagene CIS-FACTORIAL HepG2 Assay for human Sterol Regulatory Element Binding (SREBP) (AID 2282962). To be noted: HepG2 Attagene cis-factorial SREBP reporter, mRNA; actives raise or lower the signal. In outline: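 Endogenous SREBP activity read as cis-element-driven reporter transcript in transiently transfected HepG2, 24 h post-dosing; quantified via RT-PCR plus capillary electrophoresis of fluorescent fragments. Gain or loss of signal fitted relative to DMSO baseline.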

For assay [16], the target named is Signal transducer and activator of transcription 3 (Homo sapiens) (UniProt P40763). The assay can be described thus: ATG_STAT3_CIS: Attagene CIS-FACTORIAL HepG2 Assay for human Signal Transducer and Activator of Transcription 3 (STAT3) (AID 2282963). The following applies: HepG2, Attagene cis-factorial STAT3 reporter transcription; actives raise or lower the signal. In outline:
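Readout is reporter transcript quantified by RT-PCR and capillary electrophoresis, with 6-FAM primer extension and HpaI digestion. Total RNA is taken 24 h after dosing transiently transfected HepG2 carrying cis-regulated reporter units. Bidirectional fit against DMSO.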

Assay [17] is described as follows: ATG_TA_CIS: Attagene CIS-FACTORIAL HepG2 Assay for human TA Basal Promoter (AID 2282964). The following applies: HepG2 Attagene CIS-factorial TA basal promoter reporter; actives raise or lower the signal. The gist of the method:
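Background-control readout: TA basal promoter reporter mRNA, fitted in both directions relative to DMSO. Measured by RT-PCR and capillary electrophoresis 24 hours after treating HepG2 human liver cells transiently carrying multiplexed cis-regulated reporter constructs.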

Assay [18] in a line: ATG_TCF_b_cat_CIS: Attagene CIS-FACTORIAL HepG2 Assay for human T-Cell-Factor with beta-catenin (TCF/b-cat) (AID 2282965). The following applies: HepG2 TCF/beta-catenin cis-reporter transcription, actives raise or lower the signal. In outline:
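Measured: reporter mRNA in HepG2 transiently transfected with cis-promoter reporter units, 24 h after chemical addition. Fitting was bidirectional, DMSO as negative control.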

Assay [19] in a line: ATG_PPRE_CIS: Attagene CIS-FACTORIAL HepG2 Assay for human Peroxisome Proliferator-activated Response Element (PPRE) (AID 2282958). The following applies: HepG2 PPRE cis-element reporter, Attagene transcription factor profiling; actives raise or lower the signal. In outline:
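Cells are first transfected transiently with the multiplexed reporter library, then dosed for 24 h. Total RNA is reverse-transcribed, amplified, fluorescently end-labeled and HpaI-cut before capillary electrophoresis; activity is fitted bidirectionally against DMSO controls.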

Sequence of Signal transducer and activator of transcription 3 (Homo sapiens) (P40763 whole entry, looked up): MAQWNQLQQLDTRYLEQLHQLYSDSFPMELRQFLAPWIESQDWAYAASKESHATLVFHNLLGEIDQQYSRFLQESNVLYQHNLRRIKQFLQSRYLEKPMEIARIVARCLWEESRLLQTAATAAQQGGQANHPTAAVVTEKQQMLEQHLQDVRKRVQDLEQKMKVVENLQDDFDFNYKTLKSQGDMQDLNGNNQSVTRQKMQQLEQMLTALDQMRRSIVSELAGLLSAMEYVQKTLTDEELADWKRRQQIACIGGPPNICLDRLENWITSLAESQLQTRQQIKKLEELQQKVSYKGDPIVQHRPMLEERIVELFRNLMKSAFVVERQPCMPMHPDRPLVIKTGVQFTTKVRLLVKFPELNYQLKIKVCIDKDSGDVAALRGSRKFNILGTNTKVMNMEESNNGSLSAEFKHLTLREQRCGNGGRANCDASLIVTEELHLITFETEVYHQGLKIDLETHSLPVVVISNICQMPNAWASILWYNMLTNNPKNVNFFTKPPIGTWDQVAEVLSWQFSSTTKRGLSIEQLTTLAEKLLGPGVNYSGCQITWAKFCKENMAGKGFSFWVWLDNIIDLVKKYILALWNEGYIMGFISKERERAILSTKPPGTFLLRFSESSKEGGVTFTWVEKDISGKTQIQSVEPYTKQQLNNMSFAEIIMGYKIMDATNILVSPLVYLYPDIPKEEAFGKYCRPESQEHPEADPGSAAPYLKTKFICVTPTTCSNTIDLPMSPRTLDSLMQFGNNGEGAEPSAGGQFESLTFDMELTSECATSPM
Sequence of Transcription factor Sp1 (Homo sapiens) (P08047 whole entry, looked up): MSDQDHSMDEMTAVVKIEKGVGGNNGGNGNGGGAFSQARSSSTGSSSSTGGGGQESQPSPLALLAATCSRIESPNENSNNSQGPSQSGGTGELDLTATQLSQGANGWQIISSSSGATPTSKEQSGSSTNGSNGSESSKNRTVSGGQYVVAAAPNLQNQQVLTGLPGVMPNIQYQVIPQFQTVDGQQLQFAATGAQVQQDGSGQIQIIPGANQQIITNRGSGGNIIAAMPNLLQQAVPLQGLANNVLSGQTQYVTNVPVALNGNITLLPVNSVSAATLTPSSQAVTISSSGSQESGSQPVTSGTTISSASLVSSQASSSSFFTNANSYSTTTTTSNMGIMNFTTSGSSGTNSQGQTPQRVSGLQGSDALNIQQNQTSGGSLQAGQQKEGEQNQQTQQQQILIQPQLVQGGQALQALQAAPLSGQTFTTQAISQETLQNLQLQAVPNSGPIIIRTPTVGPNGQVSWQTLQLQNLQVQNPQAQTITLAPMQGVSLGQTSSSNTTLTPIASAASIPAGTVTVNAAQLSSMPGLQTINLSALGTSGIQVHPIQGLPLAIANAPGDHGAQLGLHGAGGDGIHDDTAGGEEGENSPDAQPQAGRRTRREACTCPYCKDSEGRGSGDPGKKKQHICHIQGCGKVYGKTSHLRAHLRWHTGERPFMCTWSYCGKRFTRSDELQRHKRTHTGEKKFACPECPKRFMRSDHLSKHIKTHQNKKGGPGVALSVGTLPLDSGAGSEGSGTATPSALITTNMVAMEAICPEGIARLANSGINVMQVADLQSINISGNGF
Sequence of Hepatocyte nuclear factor 6 (Homo sapiens) (Q9UBC0 whole entry, looked up, the tested form may be a part): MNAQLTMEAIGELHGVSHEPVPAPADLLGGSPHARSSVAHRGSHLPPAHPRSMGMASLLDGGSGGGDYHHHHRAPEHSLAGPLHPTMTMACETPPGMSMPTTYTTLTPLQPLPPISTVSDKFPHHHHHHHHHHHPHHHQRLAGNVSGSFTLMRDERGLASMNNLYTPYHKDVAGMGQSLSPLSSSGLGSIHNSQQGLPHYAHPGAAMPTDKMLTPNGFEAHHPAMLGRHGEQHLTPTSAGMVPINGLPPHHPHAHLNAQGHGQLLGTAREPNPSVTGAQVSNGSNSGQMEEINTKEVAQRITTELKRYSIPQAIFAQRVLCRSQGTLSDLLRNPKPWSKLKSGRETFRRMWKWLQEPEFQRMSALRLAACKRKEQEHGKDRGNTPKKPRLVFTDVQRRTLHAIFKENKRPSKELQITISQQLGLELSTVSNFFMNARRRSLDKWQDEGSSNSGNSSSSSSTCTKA

In the case of `OC1OC[C@@H](O)[C@H](O)[C@H]1O` (stereo partly specified), the compound was classed as inactive in assay [1], in assay [2], in assay [3], in assay [4], in [5] and in assay [6]. For the same compound, the result in assay [7], in [8], in assay [9], in assay [10], in assay [11] and in [12] was inactive. Besides, the compound was classed as inactive in assay [13], in assay [14], in assay [15], in assay [16], in [17] and in assay [18].

On to `CC(C=O)Cc1ccc(C(C)C)cc1` (stereo unspecified), for which the compound was classed as inactive in [1], in [2], in [3], in assay [4], in [5] and in assay [6]. Further, the call in assay [7], in assay [8], in assay [9], in assay [10], in [12] and in assay [13] was inactive. Besides, the compound was called inactive in assay [14], in assay [15], in assay [16], in assay [17] and in [18]. The AC50 in [11] was 24 µM (active).

Regarding `CC1(C)[C@H]2CC[C@]1(C)[C@H](O)C2`, the outcome in assay [1], in assay [2], in assay [3], in [4], in [5] and in assay [6] was inactive. In addition, the compound was called inactive in assay [7], in assay [8], in assay [9], in [10], in assay [12] and in assay [13]. Moreover, the compound was classed as inactive in [14], in assay [15], in [16], in [17] and in [18]. In addition, the concentration at half-maximal activity (AC50) in [11] was 68.7 µM (active).

Consider `CCC(C)CCCC(C)(C)O` (stereo unspecified), for which the call in assay [1], in assay [2], in assay [3], in [4], in assay [5] and in assay [6] was inactive. In addition, the compound was called inactive in assay [7], in assay [8], in assay [10], in assay [11], in [19] and in assay [12]. Also, the outcome in [13], in [14], in [15], in [16], in assay [17] and in assay [18] was inactive.

As to `CCc1ccc(C=O)cc1`, the result in [1], in assay [2], in [3], in assay [4], in [5] and in assay [6] was inactive. Besides, the outcome in [7], in assay [8], in assay [9], in assay [10], in assay [11] and in assay [12] was inactive. Also, the result in assay [13], in assay [14], in assay [15], in [16], in assay [17] and in assay [18] was inactive.

As for `COCCOCCOCCOCCOCCO`, the compound was called inactive in assay [1], in assay [2], in [3], in [4], in assay [5] and in assay [6]. Further, the compound was called inactive in assay [7], in [8], in assay [9], in assay [10], in assay [11] and in assay [19]. The call in [12], in [13], in assay [15], in [16] and in assay [17] was inactive.

On to `Nc1ccc(S(N)(=O)=O)cc1`, for which the compound was called inactive in assay [1], in [2], in assay [3], in [4], in assay [5] and in assay [6]. Further, the outcome in assay [7], in [8], in [9], in assay [10], in assay [11] and in [13] was inactive. Besides, the compound was called inactive in assay [14], in [15], in [17] and in [18].

With `CCCCc1ccc(N)cc1`, the result in assay [1], in assay [2], in [3], in [4], in assay [5] and in [6] was inactive. The result in assay [7], in assay [8], in assay [9], in assay [10], in [11] and in assay [12] was inactive. In addition, the result in assay [13], in [14], in [15], in [16] and in assay [17] was inactive. The half-maximal activity concentration (AC50) in assay [18] is 28.2 µM (active).
